# 12-LOX inh: inhibitors of human 12S-lipoxygenase ALOX12 | 580,000 compounds, 1.1% hits | AID 1671190 | Potency, µM (series often up to 108 µM), inactives show at the top dose activity change, negative = inhibition, usual class: inhibitors | P18054 | purified 12hLO, xylenol orange hydroperoxide absorbance; further: on the % scale 0 is the no-effect control and ±100 the full control effect
#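 Hydroperoxide product was detected by ferrous iron/xylenol orange as the 573 to 405 nm absorbance ratio. Arachidonic acid at 40 uM (final) was turned over for 30 min at room temperature by 150 nM human 12hLO, pH 7.0 Hepes buffer, after 15 min compound preincubation.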
# PLK1 PBD block: blocks phosphopeptide binding to human PLK1 polo-box domain; P53350; Plk1 PBD binding of FITC phosphopeptide, fluorescence polarization; Potency, µM, inactives show max response, negative = inhibition, usual class: inhibitors; 360,000 compounds, 2.8% hits; further: series mostly up to about 57 µM; on the % scale 0 is the no-effect control and ±100 the full control effect; nearly all actives have a fitted effect of over 65% in size
# Target sequence (P53350 whole entry, looked up, the tested form may be a part): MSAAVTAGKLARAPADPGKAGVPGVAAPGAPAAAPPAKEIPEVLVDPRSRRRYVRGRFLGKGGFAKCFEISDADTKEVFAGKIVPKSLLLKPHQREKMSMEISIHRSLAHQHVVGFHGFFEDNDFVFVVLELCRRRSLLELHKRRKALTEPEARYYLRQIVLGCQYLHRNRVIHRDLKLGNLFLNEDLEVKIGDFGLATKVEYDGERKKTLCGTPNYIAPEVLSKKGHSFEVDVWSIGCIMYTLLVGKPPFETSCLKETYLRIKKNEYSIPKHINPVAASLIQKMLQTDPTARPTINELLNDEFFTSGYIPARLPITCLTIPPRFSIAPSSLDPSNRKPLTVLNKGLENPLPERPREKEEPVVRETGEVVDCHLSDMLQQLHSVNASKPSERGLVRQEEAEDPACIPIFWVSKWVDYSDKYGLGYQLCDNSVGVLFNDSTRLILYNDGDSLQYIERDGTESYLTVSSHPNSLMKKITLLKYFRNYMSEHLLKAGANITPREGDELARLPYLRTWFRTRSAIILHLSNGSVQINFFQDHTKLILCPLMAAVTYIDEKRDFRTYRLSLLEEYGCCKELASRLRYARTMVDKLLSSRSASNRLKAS
# JMJD2A Tudor: inhibitors of human JMJD2A Tudor domain; O75164; AlphaScreen JMJD2A-Tudor / H3K4me3 peptide binding; Potency, µM (top dose mostly 114 µM), for the others: at the highest dose activity change, negative = inhibition, hits mostly inhibitors; 390,000 compounds, 4.4% hits; further: on the % scale 0 is the no-effect control and ±100 the full control effect; nearly all actives have a fitted effect of over 50% in size
# G9a block: blocks human histone lysine methyltransferase G9a. Q96KQ7. G9a H3K9 monomethylation, AlphaScreen, 2 h. Potency, µM (series often up to 102 µM), inactives show at the highest dose activity, negative = inhibition, hits mostly inhibitors. 350,000 compounds, 8.8% hits. AID 504332; further: on the % scale 0 is the no-effect control and ±100 the full control effect; nearly all actives have a fitted effect of over 75% in size
#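 Using a bead-based AlphaScreen, monomethylated H3K9 product from 2 h room-temperature reactions (G9a 20 nM, peptide 500 nM, SAM 20 uM) was detected with 0.5 ug/mL rabbit anti-H3K9me1 antibody.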
# BAZ2B inh: BAZ2B (human) inhibition | Q9UIF8 | AlphaScreen BAZ2B-H3K14Ac peptide displacement | Potency, µM (titrated, usually from 114 µM), for the others: top-dose activity change, negative = inhibition, usual class: inhibitors | 360,000 compounds, 4.4% hits | AID 504333; further: on the % scale 0 is the no-effect control and ±100 the full control effect; nearly all actives have a fitted effect of over 60% in size
#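 Multi-concentration screen (max 110 uM) measuring displacement of acetylated histone H3 peptide from BAZ2B by AlphaScreen, using 50 nM protein, 50 nM peptide and 10 ug/mL streptavidin donor plus Ni-chelate acceptor beads.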
# HP1b binding inh: HP1-beta chromodomain-methylated histone interaction inhibition; 390,000 compounds, 0.56% hits; P83916; Potency, µM (series often up to 114 µM), inactives show top-dose activity change, negative = inhibition, most hits filed as inhibitors; AlphaScreen HP1-beta / biotin-H3K9me3 peptide binding; further: nearly all actives have a fitted effect of over 70% in size
#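 AlphaScreen: HP1-beta (50 nM) preformed 30 min with biotin-H3(1-18)K9me3 peptide (50 nM) in PBS pH 7.4, 0.01% Tween-20. Compound added for 30 min at RT, then streptavidin donor/nickel chelate acceptor beads (10 ug/mL) for 30 min.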
# The depositor's hits bear a star; i = inactive; u = inconclusive; x = no result given; [ ] = remark or other dose. Only some compounds are listed: those with a hit (about 9% of all), similar ones and a draw of the others. The call rests on the fitted dose curve; in most records, active means well fitted curve in the direction sought with a large enough effect; inconclusive means small, poorly fitted or top-dose-only effect, or another doubt; inactive means no such curve, though single readings can be large; an effect the other way counts as inactive or inconclusive. Potency means the concentration at half of the fitted maximal effect.
SMILES,12-LOX inh,PLK1 PBD block,JMJD2A Tudor,G9a block,BAZ2B inh,HP1b binding inh
C=CCn1c2c(c(=O)[nH]c1=S)CN(C(C)c1ccccc1)CN2 (stereo not drawn),0%,-6%,-8%,-34%,-11%,32%
Nc1cc(C(=O)OCC(=O)NCC2CCCO2)ccc1Cl (stereo not drawn),0%,4%,2%,9%[59 µM],24%,48%
O=C(CCc1nc2ccccc2[nH]c1=O)OCC(=O)c1cccc2ccccc12,x,x,x,-3%,1%,x
CC(C(=O)NC1C=CS(=O)(=O)C1)N1C(=O)/C(=C/c2cccc(Cl)c2)SC1=S (stereo not drawn),u,u,u,25µM*,u,-22%
CSc1nc(SCC(=O)O)c2sc3nc(-c4ccccc4)c4c(c3c2n1)CCC4,u,12µM*,28µM*,18µM*,22µM*,u
N#Cc1cccc(C(c2nnnn2C2CCCC2)N2CCCCCC2)c1 (stereo not drawn),u,-1%,-14%,u,-20%,57%
Cc1ccc(OC(C)C(=O)N2CCCc3ccccc32)cc1 (stereo not drawn),1%,-11%,-3%,1%[59 µM],2%,12%
CN1CCN(S(=O)(=O)c2ccc(Cl)c3ccccc23)CC1,u,-16%,-8%,u,-28%,13%
O=C(NCc1ccccc1)C1CCCN(c2ncnc3nc[nH]c23)C1 (stereo not drawn),-39%,x,x,x,x,x
COc1cc(S(=O)(=O)N(Cc2cccc(OC)c2OC)CC2CCCO2)ccc1-n1cnnn1 (stereo not drawn),-24%,-3%,-22%,50µM*,-39%,29%
Clc1ccc2oc([C@H]3CCN(Cc4ccccn4)C3)nc2c1,58%[176 µM],x,x,x,x,x
COc1cc(OC)cc(-c2n[nH]c(=S)n2-c2ccc3c(c2)OCCO3)c1,-20%,-22%,4.5µM*,3.5µM*,-25%,14%
Cc1n[nH]c(=S)c2nn(-c3cccc(Cl)c3)c(C)c12,9%,x,x,u,6%,x
CNC(=O)NC(=O)CSc1cc(C)c2cccc(C)c2n1,12%,x,x,x,x,x
N#C/C(=C/c1ccc(F)cc1)C(=O)Nc1cccc2ncccc12,-16%,x,x,x,x,x
O=C(Cc1ccc(F)cc1)N1CCC(n2cc(-c3nc(-c4ccccc4)no3)nn2)C1 (stereo not drawn),17%,x,x,x,x,x
CC1CCN(c2cc(N)c(Cl)cc2[N+](=O)[O-])CC1,u,-2%,u,50µM*,u,-17%
Cn1nccc1C(=O)N1CCC2(CCCN(Cc3cccc(F)c3F)C2=O)C1 (stereo not drawn),-1%,x,x,x,x,x
COc1ccc(N2C(=O)C3C(C2=O)C(C(=O)c2ccc(Cl)cc2)N2CCCC32)cc1 (stereo not drawn),u,0%,u,u,u,u
Oc1ccc(Cl)cc1CNCC1CCCO1 (stereo not drawn),-9%,-5%,3.2µM*,-7%[2.33 µM],50µM*,u
Cc1ccc(C2CC2c2n[nH]c(=S)n2-c2ccc(Cl)cc2)cc1 (stereo not drawn),u,-7%,-14%,22µM*,-35%,-5%
CCOC(=O)c1ccc(Nc2nc(=O)c3cccnc3s2)cc1,-19%,-5%,-6%,28µM*,-2%,28%
COc1cc(/C=C2/C(=O)NN(c3ccc(Cl)cc3)C2=O)cc(OC)c1O,0%,11%,50µM*,u,35µM*,u
CCOc1ccc(NC(=O)CN2CCN(CC(=O)Nc3ccccc3OCC)CC2)cc1,u,x,-6%,3%[59 µM],0%,27%[57 µM]
O=C(CCCNC(=O)/C(=C\c1ccccc1F)NC(=O)c1ccccc1)OCc1ccccc1,5%,0%,2%,-6%[59 µM],7%,22%
SMILES,12-LOX inh,PLK1 PBD block,JMJD2A Tudor,G9a block,BAZ2B inh,HP1b binding inh
CC(=O)C[C@@H](O)CC(=O)[C@@H]1OC(=O)[C@@H](C)CCCCc2ccccc21,-3%,-4%,29%,x,x,91%
CC1(c2ccccc2Cl)NC(=O)N(CC(=O)Nc2ccc(N3CCOCC3)cc2)C1=O (stereo not drawn),0%,2%,-4%,x,x,17%
O=C(NCCCOc1cccc(CN2CCCCC2)c1)c1ccc(Cl)c(Cl)c1,-26%,3%,3.5µM*,10µM*,u,u
COc1ccc(OCC(=O)NC2CCCN(Cc3ccc(Cl)cc3)C2)cc1 (stereo not drawn),16µM*,-4%,-29%,x,u,26%
O=C(CNC(=O)c1ccc(Br)o1)Nc1ccncc1,-17%,-4%,-9%,15%,11%,11%
COC(=O)[C@@]12CCCN1[C@H](c1ccc(-c3ccc(F)cc3)cc1)[C@H]1C(=O)N(C)C(=O)[C@H]12,-11%,9%,-28%,-3%[2.33 µM],71µM*,33%
CCOC(=O)C1=C(C)NC(=O)NC1c1ccc(N(C)C)cc1 (stereo not drawn),u,-9%,-35%,u,-2%,17%
O=C1Nc2ccccc2Nc2ccccc21,-64%,-2%,50µM*,14µM*,u,5%
O=C(N/N=C\c1ccc(-c2ccccc2[N+](=O)[O-])o1)C1COc2ccccc2O1 (stereo not drawn),5%,-10%,u,28µM*,u,-29%
C=CCNc1ncnc2c1cnn2-c1ccc(Cl)cc1,u,21µM*,u,-5%,8%,-11%
CC(=O)c1nc2ccccc2n1S(=O)(=O)c1ccc(Cl)cc1,5%,3%,-24%,-119%,56µM*,28%
CCCCn1c(NC(=O)c2ccc(Br)o2)c(S(=O)(=O)c2ccccc2)c2nc3ccccc3nc21,u,25µM*,-59%,10%[12.7 µM],-2%,27%
COc1ccc(OCCNC2CCCC2)cc1,-21%,1%,79µM*,10µM*,u,15%
COc1ccc(N2CCN(Cc3cc4c(cc3Br)OCCO4)CC2)cc1,0%,-5%,22µM*,28µM*,13µM*,u
Cc1cc(-n2nc3ccc(Cl)cc3n2)c(O)c(C(C)(C)C)c1,x,x,x,2%[12.7 µM],x,x

# High-throughput results: PubChem, National Center for Advancing Translational Sciences (NCATS)
